# Data: PubChem BioAssay (NCATS)
# Inconclusive results are not listed. A call without a number means that no potency is given here. Active and inactive are the calls of the source. Calls follow the shape of the dose curve; as a rule, active = well fitted cell-killing curve with a large enough effect; inconclusive = small, poorly fitted or top-dose-only effect; inactive = flat fitted curve, though single readings scatter.
# Experiment: Cellular viability qHTS for adrenocortical cancer (ACC) cell line NCI-H295R (AID 1963990); also: nearly all actives have a fitted effect of over 60% in size
# Conditions: CellTiter-Glo ATP luminescence, 48 h; series mostly up to 46.1 µM
# In short: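 Readout: CellTiter-Glo luminescence, 20 min RT. Exposure: 48 h, 37C/5% CO2. Cells: NCI-H295R, ITS-DMEM serum-free. Range: up to 46 uM. Analysis: 4PL fit, IC50 plus efficacy.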
# Potency is read from the fitted curve at half-maximal effect.
row,Structure (SMILES),Potency
1,O=C1Nc2nc(-c3c(O)cccc3OCC3CC3)cc([C@@H]3CCCNC3)c2CO1,17.8 µM (active)
2,CO[C@@H]1[C@@H](OC)[C@H](C)[C@@](O)(CC(=O)O)O[C@H]1[C@H](C)[C@H]1O[C@@]2(CC[C@@](C)([C@H]3CC[C@@](C)([C@@H]4O[C@@H]([C@H]5O[C@](C)(O)[C@H](C)C[C@@H]5C)C[C@@H]4OC4C[C@H](OC)[C@@H](OC)[C@H](C)O4)O3)O2)C[C@H](O)[C@H]1C (stereo not given in full),1.16 µM (active)
3,COc1cc(C(=O)O)ccc1NC(=O)[C@@H]1N[C@@H](CC(C)(C)C)[C@](C#N)(c2ccc(Cl)cc2F)[C@H]1c1cccc(Cl)c1F,inactive
4,OCc1ccccc1O[C@@H]1O[C@H](CO)[C@@H](O)[C@H](O)[C@H]1O,inactive
5,C[C@@H](O[C@H]1OCCN(Cc2n[nH]c(=O)[nH]2)[C@@H]1c1ccc(F)cc1)c1cc(C(F)(F)F)cc(C(F)(F)F)c1,25.1 µM (active)
6,c1cc(-c2cnn3cc(-c4ccc(N5CCNCC5)cc4)cnc23)c2cccnc2c1,6.31 µM (active)
7,CCC[C@H](N[C@H]1CCc2cc(F)cc(F)c2C1)C(=O)Nc1cn(C(C)(C)CNCC(C)(C)C)cn1,25.1 µM (active)
8,Cn1ncc(Cl)c1-c1cc(C(=O)N[C@H](CN)Cc2ccc(F)c(F)c2)sc1Cl,3.16 µM (active)
9,COc1ccccc1C(=O)Nc1cc2c(cc1N1CCCCC1)n(C)c(=O)n2C,inactive
10,COc1cc(C(=S)N2CCOCC2)cc(OC)c1OC,inactive
11,CO/N=C(\C(=O)O)c1csc(NC(=O)CCl)n1,inactive
12,CC(C)C[C@@H](N)C(=O)O,inactive
13,C1=C/COCc2cc(ccc2OCCN2CCCC2)Nc2nccc(n2)-c2cccc(c2)COC/1,5.01 µM (active)
14,CCCCOCCOC(=O)c1cccnc1,inactive
15,COc1ccc(CCN2CCC(Nc3nc4ccccc4n3Cc3ccc(F)cc3)CC2)cc1,14.6 µM (active)
16,CN(C)C/C=C/C(=O)Nc1cc2c(Nc3ccc(F)c(Cl)c3)ncnc2cc1O[C@H]1CCOC1,7.08 µM (active)
17,CC1=C(/C=C/C(C)=C/C=C/C(C)=C/C(=O)O)C(C)(C)CCC1,inactive
18,C=CC(=O)N1CCC[C@@H](n2nc(-c3ccc(Oc4ccccc4)cc3)c3c(N)ncnc32)C1,inactive
19,CC[C@@H]1[C@H](F)C(=O)N[C@@H]1COc1nccc2cc(C(N)=O)c(OC)cc12,inactive
20,CN(C)C/C=C/C(=O)Nc1cccc(C(=O)Nc2cccc(Nc3ncc(Cl)c(-c4c[nH]c5ccccc45)n3)c2)c1,1.12 µM (active)

row,Structure (SMILES),Potency
1,C=CC(=O)Nc1cccc(Nc2nc(Nc3ccc(OCCOC)cc3)ncc2F)c1,3.98 µM (active)
2,COc1ccc(Cc2cnc(N)nc2N)cc1OC,inactive
3,CCCCCCCCCCCCCCCC[N+](C)(C)CC,7.31 µM (active)
4,OC1(c2ccc(Cl)c(C(F)(F)F)c2)CCN(CCCC(c2ccc(F)cc2)c2ccc(F)cc2)CC1,3.66 µM (active)
5,C[C@]12CCCN1CC1=NNC(=O)c3cc(F)cc4[nH]c2c1c34,inactive
6,CCNC(=O)NCc1cccc(Cl)c1,inactive
7,C=C1[C@H](OC(=O)/C=C(\C)CC)C[C@@H](C(C)C)[C@@H]2[C@H]([C@@H](C)OC(C)=O)C(=O)C[C@@H]12,inactive
8,COC(=O)c1cc(Cl)c(NC(C)=O)cc1OC,inactive
9,COc1cc(OC)c(/C=C/S(=O)(=O)Cc2ccc(OC)c(NCC(=O)O)c2)c(OC)c1,0.0224 µM (active)
10,O=C(CCc1ccc(O)cc1)c1c(O)cc(O)cc1O[C@@H]1O[C@H](CO)[C@@H](O)[C@H](O)[C@H]1O,inactive
11,c1ccc2sc(SN3CCOCC3)nc2c1,inactive
12,Cc1c(N(C)C)c(=O)n(-c2ccccc2)n1C,inactive
13,CCCCCN(CCCOC)C(=O)C(CCC(=O)O)NC(=O)c1ccc(Cl)c(Cl)c1 (stereo not given),inactive
14,CCNCCc1ccc(CN(CC)c2cc(OC)ccc2[C@@H]2CCc3cc(O)ccc3C2)cc1,3.98 µM (active)
15,Cc1ccc([N+](=O)[O-])cc1S(=O)(=O)N(C)/N=C/c1cnc2ccc(Br)cn12,0.282 µM (active)
16,N=C(N)c1ccc2nc(-c3cc(CC(=O)N[C@@H](CC(=O)O)C(=O)O)cc(-c4cc(S(N)(=O)=O)ccc4O)c3O)[nH]c2c1,inactive
17,C#CC[C@H](c1nc2cc(Cl)ccc2c(=O)n1Nc1ccccc1)N(CCCN)C(=O)c1cccc(Cl)c1F,3.55 µM (active)
18,CC(=O)c1ccc(O)c(C(N)=O)c1,inactive
19,CC(C)Cc1ccc([C@@H](C)C(=O)NS(C)(=O)=O)cc1,inactive
20,COC1=C(OC)C(=O)C(C/C=C(\C)CC/C=C(\C)CC/C=C(\C)CC/C=C(/C)CC/C=C(\C)CC/C=C(\C)CC/C=C(\C)CC/C=C(\C)CC/C=C(\C)CCC=C(C)C)=C(C)C1=O,inactive
